# Experimental data taken from PubChem BioAssay.
# Calls of active or inactive are those of the source. Unless noted, how the calls were made is not given here.
# Key:
# [1] = test system: Wnt5a (protein binding on small-molecule microarray); assay: small molecules binding Wnt5a protein – biophysical, small-molecule microarray, 635/667 nm fluorescence, primary screen (AID 1142); conditions: 635 nm fluorescence, higher = more signal;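 further: fluorescence read at 667 nm with signal to noise per printed feature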
# [2] = ATP-based viability of Huh7 replicon cells – cell-based, CellTiter-Glo luminescence, basal, 48 h, cytotoxicity control for HCV replication inhibitor project, primary screen (AID 1143); conditions: higher = more signal, called active from +8 up or from −8 down;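 further: Huh7 hepatoma cells carrying a hepatitis C replication reporter with no stimulus; test concentration not given here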
# [3] = Pseudomonas biofilm growth suppression – PAO1 strain, BacTiter-Glo luminescence, LB-PBS, primary screen (AID 1144); conditions: P. aeruginosa PAO1 biofilm, 12 h, higher = more signal
# [4] = basal CRE-LacZ reporter activity in PC12 – cell-based, unstimulated, primary screen (AID 1145); conditions: no forskolin, luminescence, 4.5 h, higher = more signal, called active from +8 up or from −8 down
# [5] = forskolin-driven CRE-LacZ activity in PC12 – cell-based, CRE-LacZ reporter, forskolin-stimulated, primary screen (AID 1146); conditions: luminescence, 4.5 h, higher = more signal, called active from +8 up or from −8 down;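 further: PC12 cells with 6xCRE LacZ reporter stimulated by forskolin 10 µM; beta-galactosidase reporter signal reflecting CREB driven transcription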
# [6] = molecular target: Streptavidin (Streptomyces avidinii) (UniProt P22629); assay: compounds binding control protein streptavidin – biophysical, small-molecule microarray, 635/667 nm fluorescence, artefact control for SMM compound annotation, primary screen (AID 1147); conditions: higher = more signal;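 further: signal reflects streptavidin binding to arrayed compounds as a control protein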
# Chain of Streptavidin (Streptomyces avidinii) (P22629 whole entry, looked up): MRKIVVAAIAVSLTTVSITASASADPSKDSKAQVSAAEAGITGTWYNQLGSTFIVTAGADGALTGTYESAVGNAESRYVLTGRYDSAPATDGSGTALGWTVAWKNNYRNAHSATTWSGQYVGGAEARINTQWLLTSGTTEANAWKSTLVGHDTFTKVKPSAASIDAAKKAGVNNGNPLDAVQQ
# [7] = probe aInhba binding on compound microarray – biochemical, small-molecule microarray, 635/667 nm fluorescence, primary screen (AID 1148); conditions: higher = more signal;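 further: score merges 667nm spot fluorescence with signal-to-noise for antibody binding to printed compounds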
# [8] = molecular target: Torsin-1A (Homo sapiens) (UniProt O14656); assay: TOR1A wild-type binding on microarray – cell lysate, small-molecule microarray, lysate, 635/667 nm, primary screen (AID 1149); conditions: COS7 hTOR1A-WT lysate, 635 nm fluorescence, higher = more signal
# Chain of Torsin-1A (Homo sapiens) (O14656 whole entry, looked up): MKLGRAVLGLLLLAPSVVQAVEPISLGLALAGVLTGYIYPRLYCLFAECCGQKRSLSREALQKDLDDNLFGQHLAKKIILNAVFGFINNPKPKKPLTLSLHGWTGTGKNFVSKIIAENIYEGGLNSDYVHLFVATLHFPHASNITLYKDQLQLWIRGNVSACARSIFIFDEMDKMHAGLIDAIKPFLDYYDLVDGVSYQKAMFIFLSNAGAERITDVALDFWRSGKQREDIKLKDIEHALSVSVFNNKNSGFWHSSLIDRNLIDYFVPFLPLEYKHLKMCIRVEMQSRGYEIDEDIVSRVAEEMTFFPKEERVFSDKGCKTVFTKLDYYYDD
# [9] = molecular target: Torsin-1A (Homo sapiens) (UniProt O14656); assay: torsin A mutant lysate binding on microarrays – cell lysate, small-molecule microarray, COS7 lysate, 635/667 nm fluorescence, primary screen (AID 1150); conditions: COS7 hTOR1A mutant lysate, 635 nm fluorescence, higher = more signal;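 further: score pools 667 nm emission and signal to noise measuring lysate protein binding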
# [10] = test system: Sonic hedgehog protein (Shh); assay: Sonic hedgehog microarray binding compounds – biochemical, small-molecule microarray, 635/667 nm fluorescence, primary screen (AID 1151); conditions: 635 nm fluorescence, higher = more signal;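 further: Shh protein binding to compounds spotted on small-molecule microarray slides; score combines spot fluorescence intensity with signal-to-noise across triplicate slides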
# [11] = optical density shifts of acrAB sulA E. coli – strain DRC41, OD650, 48 h, E. coli filamentation inducer project, primary screen (AID 1152); conditions: higher = more signal, called active from +8 up or from −8 down;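 further: E. coli MC1000 strain DRC41 lacking acrAB efflux pump and sulA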
# [12] = probe aLefty1 binding on compound microarray – biochemical, small-molecule microarray, 635/667 nm fluorescence, primary screen (AID 1153); conditions: higher = more signal;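 further: score merges spot fluorescence with signal-to-noise ratio from the scanned slide images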
# [13] = plasmodial surface anion channel blockers, osmotic lysis – cell-based, P. falciparum Indochina, OD700, 1 h, primary screen (AID 1154); conditions: P. falciparum Indochina infected RBC osmotic lysis, higher = more signal, called active from +8 up or from −8 down
# [14] = plasmodial surface anion channel blockers, osmotic lysis – cell-based, P. falciparum Indochina, OD700, 2 h, primary screen (AID 1155);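 further: lysis reports solute entry through the parasite surface anion channel PSAC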; conditions: P. falciparum Indochina infected erythrocytes, higher = more signal, called active from +8 up or from −8 down
# [15] = changes in parasitized red cell lysis, either direction – P. falciparum Indochina, OD700, 3 h, PSAC antagonist project, primary screen (AID 1156); conditions: P. falciparum-infected erythrocytes, osmotic lysis, higher = more signal, called active from +8 up or from −8 down
# [16] = plasmodial surface anion channel blockers, osmotic lysis – cell-based, P. falciparum Indochina, OD700, 18 h, primary screen (AID 1157); conditions: P. falciparum Indochina infected erythrocytes, osmotic lysis OD700, 18 h; higher = more signal, called active from +8 up or from −8 down
# [17] = S6 kinase pathway phospho-S6 level changes – cell-based, A549, cytoblot, luminescence, serum-stimulated, primary screen (AID 1158); conditions: 5 h, higher = more signal;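 further: serum-stimulated A549 lung adenocarcinoma cells; signal is phosphorylated S6 detected by cytoblot immunostaining with HRP secondary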
# [18] = molecular target: NADPH oxidase 2 (Homo sapiens) (UniProt P04839); assay: compounds shifting NOX2 Amplex Red fluorescence – cell-based, HEK293-NOX2, PMA-stimulated, NOX inhibitor project, primary screen (AID 1159); conditions: 45 min, higher = more signal, called active from +8 up or from −8 down; further: test concentration not given here
# Chain of NADPH oxidase 2 (Homo sapiens) (P04839 whole entry, looked up): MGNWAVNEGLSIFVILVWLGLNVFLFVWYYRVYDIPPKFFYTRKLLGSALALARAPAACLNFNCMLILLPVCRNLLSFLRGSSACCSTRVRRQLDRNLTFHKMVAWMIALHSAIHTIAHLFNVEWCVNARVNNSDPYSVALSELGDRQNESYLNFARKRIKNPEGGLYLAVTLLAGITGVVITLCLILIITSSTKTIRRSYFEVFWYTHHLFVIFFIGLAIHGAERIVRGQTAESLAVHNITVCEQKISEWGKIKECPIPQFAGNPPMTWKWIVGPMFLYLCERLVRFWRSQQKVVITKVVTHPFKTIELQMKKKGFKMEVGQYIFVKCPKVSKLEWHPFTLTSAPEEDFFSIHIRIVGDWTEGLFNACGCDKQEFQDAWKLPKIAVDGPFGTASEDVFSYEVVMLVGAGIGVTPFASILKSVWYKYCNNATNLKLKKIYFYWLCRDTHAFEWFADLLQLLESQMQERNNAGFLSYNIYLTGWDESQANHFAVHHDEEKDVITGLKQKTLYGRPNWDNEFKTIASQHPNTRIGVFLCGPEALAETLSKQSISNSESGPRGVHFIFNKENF
# [19] = molecular target: NADPH oxidase 4 (Homo sapiens) (UniProt Q9NPH5); assay: compounds shifting NOX4 Amplex Red fluorescence – cell-based, HEK293-NOX4, tetracycline-induced, NOX inhibitor project, primary screen (AID 1160); conditions: HEK293-NOX4, Amplex Red H2O2 fluorescence, 45 min; higher = more signal, called active from +8 up or from −8 down
# Chain of NADPH oxidase 4 (Homo sapiens) (Q9NPH5 whole entry, looked up): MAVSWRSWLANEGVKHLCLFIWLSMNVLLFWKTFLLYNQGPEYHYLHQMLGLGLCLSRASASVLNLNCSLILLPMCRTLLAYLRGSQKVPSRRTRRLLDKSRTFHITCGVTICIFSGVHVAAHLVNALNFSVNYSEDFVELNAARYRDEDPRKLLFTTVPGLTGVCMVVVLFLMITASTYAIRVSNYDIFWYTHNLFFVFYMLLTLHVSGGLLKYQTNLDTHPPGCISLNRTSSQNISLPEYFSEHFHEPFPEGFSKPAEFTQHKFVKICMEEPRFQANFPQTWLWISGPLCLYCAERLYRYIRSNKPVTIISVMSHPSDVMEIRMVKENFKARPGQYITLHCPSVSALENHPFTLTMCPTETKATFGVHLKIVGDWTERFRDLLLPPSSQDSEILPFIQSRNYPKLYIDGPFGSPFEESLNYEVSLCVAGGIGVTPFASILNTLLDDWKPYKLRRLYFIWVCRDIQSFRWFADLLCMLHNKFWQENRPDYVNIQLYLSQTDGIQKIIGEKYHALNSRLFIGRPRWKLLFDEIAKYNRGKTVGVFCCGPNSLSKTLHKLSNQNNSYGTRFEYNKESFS
# [20] = molecular target: NADPH oxidase 5 (Homo sapiens) (UniProt Q96PH1); assay: compounds shifting NOX5 Amplex Red fluorescence – cell-based, HEK293-NOX5, NOX inhibitor project, primary screen (AID 1161); conditions: HEK293-NOX5, ionomycin, 45 min, higher = more signal
# Chain of NADPH oxidase 5 (Homo sapiens) (Q96PH1 whole entry, looked up): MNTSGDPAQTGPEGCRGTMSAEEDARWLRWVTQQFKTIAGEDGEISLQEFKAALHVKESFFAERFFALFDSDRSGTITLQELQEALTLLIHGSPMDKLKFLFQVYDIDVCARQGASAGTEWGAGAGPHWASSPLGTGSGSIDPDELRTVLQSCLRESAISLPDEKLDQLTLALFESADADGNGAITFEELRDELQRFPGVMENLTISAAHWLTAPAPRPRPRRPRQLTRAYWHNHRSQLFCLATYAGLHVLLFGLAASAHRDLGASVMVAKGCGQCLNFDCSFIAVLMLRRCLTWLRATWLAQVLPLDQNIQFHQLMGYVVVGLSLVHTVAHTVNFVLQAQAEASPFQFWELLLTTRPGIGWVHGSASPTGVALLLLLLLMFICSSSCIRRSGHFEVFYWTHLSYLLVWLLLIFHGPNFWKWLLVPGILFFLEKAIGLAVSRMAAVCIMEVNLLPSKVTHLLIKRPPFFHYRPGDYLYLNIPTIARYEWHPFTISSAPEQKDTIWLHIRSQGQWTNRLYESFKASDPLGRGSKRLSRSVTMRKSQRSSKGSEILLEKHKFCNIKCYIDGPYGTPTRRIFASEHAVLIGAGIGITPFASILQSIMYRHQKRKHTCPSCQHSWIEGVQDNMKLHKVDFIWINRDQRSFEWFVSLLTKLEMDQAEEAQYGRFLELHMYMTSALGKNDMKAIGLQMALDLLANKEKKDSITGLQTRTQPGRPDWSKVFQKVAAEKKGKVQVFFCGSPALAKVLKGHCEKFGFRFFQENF
SMILES,composite z-score [1],z-score [2],z-score [3],z-score [4],z-score [5],composite z-score [6],composite z-score [7],composite z-score [8],composite z-score [9],composite z-score [10],z-score [11],composite z-score [12],z-score [13],z-score [14],z-score [15],z-score [16],z-score [17],z-score [18],z-score [19],z-score [20]
CCCNC(=O)[C@@H]1c2ccccc2C(=O)N(c2ccc(C)cn2)[C@H]1c1ccc(CO)cc1,-0.108,0.62 (inactive),0.242 (inactive),-0.412 (inactive),0.538 (inactive),-0.372,-0.108,-0.291,-0.397,-0.013,-0.292 (inactive),-0.303,1.97 (inactive),-0.0991 (inactive),0.562 (inactive),0.0336 (inactive),0.214,0.114 (inactive),0.0822 (inactive),-0.974
CN(C)CCCNC(=O)[C@@H]1c2ccccc2C(=O)N(Cc2cc(F)cc(C(F)(F)F)c2)[C@H]1c1ccc(CO)cc1,0.095,-1.77 (inactive),-0.101 (inactive),0.351 (inactive),0.159 (inactive),-0.621,-0.0849,0.65,-0.348,0.388,-0.72 (inactive),-0.0818,1.88 (inactive),0.382 (inactive),2.38 (inactive),0.745 (inactive),0.269,0.547 (inactive),-0.0177 (inactive),-2.19
COc1ccc(O[C@H]2C=C[C@@H](c3ccccc3)O[C@@H]2COC(=O)N2CCCCC2)cc1,-0.19,-0.259 (inactive),0.615 (inactive),0.929 (inactive),0.197 (inactive),-0.221,-0.108,0.205,0.125,0.147,0.309 (inactive),0.174,2 (inactive),-0.213 (inactive),-0.0257 (inactive),-0.169 (inactive),-0.428,-0.138 (inactive),0.334 (inactive),-1.71
C=C(CCCC)C(=O)CC[C@@H](OC(C)=O)c1cccc(OCCO)c1,0.0837,-7.53 (inactive),-0.0381 (inactive),9.03 (active),2.58 (inactive),-0.543,-0.21,1.29,0.594,1.56,-0.462 (inactive),-0.101,2.82 (inactive),1.81 (inactive),-1.27 (inactive),0.822 (inactive),0.0149,-1.14 (inactive),-1.3 (inactive),-3.02
O=C1O[C@@H](c2ccccc2)[C@@H](c2ccccc2)N2[C@@H](c3ccccc3OCCO)[C@]3(C(=O)Nc4ccc(C#CCCO)cc43)[C@@H](C(=O)O)[C@H]12,0.44,-5.04 (inactive),-0.923 (inactive),-0.465 (inactive),1.6 (inactive),0.618,1.43,0.536,0.925,0.517,0.0825 (inactive),1.66,1.32 (inactive),-2.1 (inactive),0.152 (inactive),-2.06 (inactive),1.47,0.559 (inactive),-0.438 (inactive),-0.847
C[C@@H]1C=CCC(=O)OC[C@H](C)C(=O)OC[C@H]2O[C@H]1C=C[C@H]2O,0.263,0.196 (inactive),-0.0585 (inactive),-0.2 (inactive),0.165 (inactive),-0.392,-0.105,-0.0292,0.188,1.09,0.0366 (inactive),-0.15,1.17 (inactive),0.714 (inactive),0.0284 (inactive),0.254 (inactive),1.68,-0.648 (inactive),-2.12 (inactive),-0.384
C[C@H](c1ccccc1)N1C(=O)[C@H]2[C@@H]3C(=CC[C@H]2C1=O)C(=O)[C@H]1O[C@H]1[C@H]3O,-0.103,-7.43 (inactive),1.16 (inactive),0.699 (inactive),4.29 (inactive),0.108,-0.0474,0.25,-0.0342,0.469,0.0931 (inactive),-0.239,-0.564 (inactive),-0.0275 (inactive),0.163 (inactive),-0.0165 (inactive),-0.836,-0.76 (inactive),-0.156 (inactive),1.13
C=C(/C(=C/C[C@H](OC(C)=O)c1ccc(OCCO)cc1)c1cnc2ccccc2c1)C(C)C,0.826,-2.51 (inactive),-1.37 (inactive),2.06 (inactive),-0.586 (inactive),0.868,-0.108,0.55,1,2.21,1.02 (inactive),-0.314,12.8 (active),1.64 (inactive),1.56 (inactive),0.749 (inactive),0.268,-2.21 (inactive),-0.569 (inactive),-1.8
O=C1O[C@@H](c2ccccc2)[C@@H](c2ccccc2)N2[C@@H](c3ccc(OCCO)cc3)[C@]3(C(=O)Nc4ccc(C#CCCO)cc43)[C@@H](C(=O)N3CCCCCCC3)[C@H]12,0.825,-1.11 (inactive),-0.928 (inactive),-0.168 (inactive),0.0629 (inactive),2.31,1.75,0.782,1.31,1.59,0.974 (inactive),2.79,4.33 (inactive),1.27 (inactive),0.526 (inactive),0.737 (inactive),-0.178,1.6 (inactive),0.824 (inactive),1.08
